61 compounds from PubChem BioAssay AID1628 (Sanford-Burnham Center for Chemical Genomics, 2009) can be followed below.

Each structure is given as a SMILES string. Screen size: about 190,000 compounds; about 930 (0.49%) were called active. Some of the results follow. Measured potencies and affinities stand elsewhere. Unmarked numbers belong to inactive results.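 How the source made its calls: active means z-score of insulin promoter reporter brightness in nuclei below -3 at 5 µM, with at least 500 cells counted; inconclusive means wells with under 500 cells, flagged as toxic or sparse; inactive means the rest.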

The nature of the assay: insulin promoter down-regulators in MIN6 cells, imaging, high-content screening, mouse beta cells (AID 1628). The following applies: MIN6 insulin promoter GFP reporter, at 5 µM, hits give low values.
In the case of `Cc1cc(/C=C2/C(=O)N(C)C(=S)N2C)ccc1N1CCCC1`, the z-score was 15.4. `COc1ccc(OC)c(C2=Nn3c(nnc3C3CCCCC3)SC2)c1`: the z-score is -6.49 (active). Take `COC(CNC(=O)c1ccc(Cn2c(=S)[nH]c3cc4c(cc3c2=O)OCO4)cc1)OC`: the z-score is 3.48. On to `CCN(Cc1ccccc1)C(c1cccs1)c1nnnn1C1CCCCC1` (stereo unspecified), for which the z-score was -3 (active). Consider `COc1cc2cc(C)c3nnc(SCC(=O)Nc4cc(C)on4)n3c2cc1OC`, for which the z-score was 5.98. `CCN(CCCCN1C(=O)c2ccccc2C1=O)c1ccc2c(c1)C(=O)N(C)C2=O`: the z-score is -3.55 (active). Take `CCCCC(=O)Nc1ccc2c(c1)nc1n2CCSC1`: the z-score was 3.16. Next, `CCC(C)N1C(=O)/C(=C/c2c(NCCCOC(C)C)nc3c(C)cccn3c2=O)SC1=S` (stereo unspecified): 13.1; `C=CCN1C(=O)/C(=C\C=C2\N(C)c3ccccc3C2(C)C)SC1=S`: 15.4. For the compound `Cc1ccccc1NC(=S)N(CCN(C)C)C(C)c1ccccn1` (stereo unspecified), the z-score is -6.19 (active). Take `COc1ccc(CCn2c(C3CCCCC3)nc3c(c(=O)c4ccccc4n3C)c2=O)cc1`: the z-score was -3.39 (active).

As to `CCN(CC)c1ccc2cc(C(N)=O)/c(=N\NC(=O)c3ccncc3)oc2c1`, the z-score is 5.56.

For the compound `COc1cccc(NC(=O)CSc2nncn2N)c1`, the z-score is 0.29. In the case of `Cc1ccc(NS(=O)(=O)c2ccc(CCC(=O)O)cc2)cc1`, the z-score is 1.37. `CC1(C)c2ccccc2N2CC(=O)NC21/C=C/c1ccco1` (stereo unspecified): the z-score is 3.29. With `COc1ccc(C)cc1NC(=O)c1nnn(Cc2cccc(C(F)(F)F)c2)c1N`, the z-score was 3.48. Regarding `CCOC(=O)Cn1c(=O)c(-c2cc(Br)ccc2N)nc2ccccc21`, the z-score is 6.82. Take `CCN1/C(=C\C=C(C(C)=O)C(C)=O)Sc2ccccc21`: the z-score is 7.73. In the case of `Cc1ccc(C2(C(F)(F)F)N=C3Sc4cc(C)ccc4N3C(=O)N2)cc1` (stereo unspecified), the z-score is 3.48. In the case of `Cc1nc2ccccn2c1-c1csc(NCc2ccco2)n1`, the z-score is -9.7 (active).

For the compound `O=C(NCC1CCCO1)C1CCN(S(=O)(=O)N2CCCC2)CC1` (stereo unspecified), the z-score is 3.58. Next, `CC(C)/C=C1\CC/C(=C\c2ccc(N(C)C)cc2)C1=O`: 3.08; `Oc1ccc2ccccc2c1N=Nc1ccccn1`: -8.6 (active).

Turning to `Nc1c(C(=O)C2CC2)sc2nc(-c3ccccc3)cc(C(F)(F)F)c12`, the z-score was 11.2. As to `COc1cccc(OC)c1OCCN(C)C`, the z-score was 3.98. For the compound `CCn1c(SCC(=O)Nc2nc3ccc(OC)cc3s2)nc2c1c(=O)n(C)c(=O)n2C`, the z-score is -3.33 (active). Take `CC1(C)Cc2c(C#N)c(SCC(=O)c3ccccc3)nc(N3CCOCC3)c2CO1`: the z-score was -3.99 (active). Consider `CCN1/C(=C/C(C)=C/c2sc3ccccc3[n+]2CC)Sc2ccccc21`, for which the z-score is -3.52 (active). Turning to `O=S(=O)(c1ccc2oc3ccc(S(=O)(=O)N4CCCCC4)cc3c2c1)N1CCCCC1`, the z-score was -3.18 (active). For the compound `CCCCc1c(C)nn(-c2nnc3c4ccccc4n(CC)c3n2)c1C`, the z-score was -3.04 (active). On to `COc1cc2c(cc1OC)-c1nncn1C(C)(C)C2`, for which the z-score was 3.76. Take `O=C(O)c1ccccc1-c1ccccc1C(=O)NNc1ccccc1`: the z-score was -3.66 (active). Consider `CCOC(=O)N1CCC(NC(=O)c2cc(C(=O)Nc3ccc(OC)c(OC)c3)ccc2CO)CC1`, for which the z-score is 3.42.

Take `COc1ccccc1OCc1nnc(SCC(=O)NCc2ccco2)n1-c1ccccc1`: the z-score was 0.71. Next, `COc1cc(N2CCCC2)c(OC)cc1/C=C(/C#N)c1cccc(F)c1`: 3.95; `CCOc1cc(/C=N/NC(N)=O)cc(Br)c1OCc1ccccc1F`: -5.46 (active). In the case of `CCCCCCN1C=CC(=C/C=C(\C#N)C(=O)OCC)C=C1`, the z-score is 16.6. For `COc1ccccc1NC(=O)/C=C1\SCC(=O)N1C`, the z-score is 4.67.

For `CCOC(=O)CSc1nc2cc3c(cc2cc1CC)OCCO3`, the z-score is 0.81.

As for `CCOC(=O)CN1CC23C=CC(O2)C(C(=O)Nc2cc(OC)ccc2OC)C3C1=O` (stereo unspecified), the z-score is 4.17. Next, `O=C(NC1C=CS(=O)(=O)C1)c1sc2ccccc2c1Cl` (stereo unspecified): 3.86; `CCN(CC)c1ccc2cc(C#N)c(=O)oc2c1`: 4.24. For the compound `Cc1ccnc(N/C=C(\C#N)c2nc(-c3cccc(Br)c3)cs2)c1`, the z-score was 7.83.

In the case of `Cc1ccc(-c2noc(CSc3nnnn3-c3ccccc3)n2)cc1`, the z-score is 2.35.

For `COCCn1c(CN2CCN(c3ccc(OC)cc3)CC2)nc2c1c(=O)n(C)c(=O)n2C`, the z-score was -7.6 (active). Next, `CCOCCCNC(=O)c1ccc(N2CCCC2)c(NS(=O)(=O)c2ccc(C)cc2)c1`: 3.4. `O=C(NCCc1csc(-c2ccccc2)n1)c1ccccc1F`: the z-score was 4.15. With `O=C(/C=C/c1ccc(N2CCC(c3ccccc3)=N2)cc1)c1ccccc1`, the z-score is 17.2. Take `CC(O)c1nc2ccccc2n1CCOc1ccccc1` (stereo unspecified): the z-score was 1.64. With `Cc1nc2c(c(=O)n1Cc1ccccc1Cl)c1nc3ccccc3nc1n2Cc1ccco1`, the z-score is -5.21 (active). For the compound `O=C1C=C(Nc2ccccc2)C(=O)c2ccccc21`, the z-score was -0.04. `C=CCn1c(C)cc(C(=O)CSc2nnc(-c3cccc(S(=O)(=O)N(CC)CC)c3)o2)c1C`: the z-score is -3.66 (active).

For the compound `COCCN1CN(S(=O)(=O)c2ccccc2)c2nc3ccccc3nc21`, the z-score is 3.14. Regarding `c1ccc(CN2CCN(c3nc(NCc4ccco4)c4ccccc4n3)CC2)cc1`, the z-score is -3.17 (active).

Turning to `COc1ccc(N2C(=O)CCC(C(=O)NCCCN3CCC(C)CC3)C2c2ccc(OC)c(OC)c2)cc1` (stereo unspecified), the z-score is 4.36.

With `COc1ccc(C2/C=C\CN(S(=O)(=O)c3cccc4cccnc34)CC(=O)N2Cc2ccc(F)cc2)cc1` (stereo unspecified), the z-score was 7.49. In the case of `CCOC(=O)Cc1csc(NC(=O)c2sc3nc4c(C)cc(C)cc4cc3c2N)n1`, the z-score is 4.73.

In the case of `COc1ccc2[nH]cc(CCN3C(=O)CCC3=O)c2c1`, the z-score was -5.12 (active).

With `COc1cc(S(=O)(=O)N2CCOCC2)ccc1NC(=O)COC(=O)C12CC3CC(CC(C3)C1)C2`, the z-score was 3.88. Turning to `COc1cccc(/C=N/NC(=O)c2oc3nc(-c4ccccc4)cc(-c4ccco4)c3c2N)c1`, the z-score is 3.3. Take `Cc1cc(SCC(=O)N2CCCC2)nc2ccccc12`: the z-score was -0.89.
